In the library only some 4.6% were active in any assay of this set; here they are far more common.
Tau ThT inhib: qHTS for Inhibitors of Tau Fibril Formation, Thioflavin T Binding; 270,000 compounds, 2.1% hits; Potency, µM (series often up to 57.4 µM), for the others: at the highest dose activity, negative = inhibition, actives largely listed as inhibitors; Microtubule-associated protein tau (Homo sapiens), P10636; recombinant tau K18 P301L, heparin-induced fibrillization, ThT fluorescence; further: potency means the concentration at half of the fitted maximal effect; nearly all actives have a fitted effect of over 55% in size
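In this qHTS, human K18 P301L tau is incubated with compound and heparin for 6 hr at 37 C, and Thioflavin T fluorescence then reports fibril load.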
Tau fluor counter: Counterscreen qHTS for Inhibitors of Tau Fibril Formation, Fluorescence Polarization | tau K18 P301L (four-repeat tau fragment) Alexa594 fluorescence, heparin fibrillization | Potency, µM (doses to about 57.7 µM), without a hit: at the top dose activity change, negative = decrease | 280,000 compounds, 0.93% hits; further: potency means the concentration at half of the fitted maximal effect; nearly all actives have a fitted effect of over 55% in size
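Human K18 P301L tau (15 uM unlabeled plus 0.24 uM Alexa 594-labeled, final) in 100 mM sodium acetate pH 7 was mixed with compound and 20 uM heparin and incubated 6 hr at 37 C.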
PNC inhibitor: High Content Assay for Compounds that inhibit the Assembly of the Perinucleolar Compartment. 140,000 compounds, 3.1% hits. activity change (PNC), negative = inhibition, % at 10 µM. PC3M PTB-GFP, PNC prevalence imaging, 16 h; active compounds read low;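 active means readout at or below -70, meaning at least 70% loss of cells showing the perinucleolar compartment, a nuclear body marking cancer cells; inconclusive means readout between -30 and a set limit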;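 further: plate controls were DMSO wells for no effect and camptothecin positive control wells for full effect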
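Read-out is percentage of cells bearing a perinucleolar compartment, from automated 20x imaging of fixed, Hoechst-stained PC3M PTB-GFP cells. Cells were seeded 4 h, then exposed 16 h to compound (23 nl of library stock) in duplicate plates.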
TR SRC2 fluor cs: Total Fluorescence Counterscreen for Inhibitors of the Interaction of Thyroid Hormone Receptor and Steroid Receptor Coregulator 2. AID 1479, 2009. Potency, µM (series often up to 106 µM), for inactives: at the highest dose fluorescence change, negative = quenching. 280,000 compounds, 0.29% hits. TRb/SRC2 Texas Red total fluorescence interference; active means well fitted curve in either direction with a large enough effect; inconclusive means small, poorly fitted or top-dose-only effect; further: potency means the concentration at half of the fitted maximal effect
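Human TRb ligand-binding domain at 0.6 uM with 20 nM Texas Red SRC2 peptide in Tris buffer containing 1 uM T3 and 5% DMSO, incubated with compound 5 h at ambient temperature. Total fluorescence (555/632 nm) calculated as parallel + 2 × perpendicular.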
Tau FP inhib: qHTS for Inhibitors of Tau Fibril Formation, Fluorescence Polarization. K18 P301L tau heparin fibrillization, Alexa594 FP, 6 h. 280,000 compounds, 0.39% hits. Potency, µM (titrated, usually from 57.7 µM), for inactives: at the highest dose activity, negative = inhibition, usual class: inhibitors; further: potency means the concentration at half of the fitted maximal effect; nearly all actives have a fitted effect of over 55% in size
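Read-out: fluorescence polarization of Alexa 594-labeled tau (0.24 uM), 555 nm excitation, 632 nm emission. Mixtures held 15 uM unlabeled K18 P301L, compound and 20 uM heparin, pH 7 acetate buffer, incubated 6 hr at 37 C.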
TRb-SRC2 inh: qHTS for Inhibitors of the Interaction of Thyroid Hormone Receptor and Steroid Receptor Coregulator 2. AID 1469, 2008. Thyroid hormone receptor beta (Homo sapiens), P10828. TRbeta-SRC2 peptide binding, fluorescence polarization; receptor liganded with 1 µM T3. Potency, µM (titrated, usually from 106 µM), for inactives: at the top dose activity change, negative = inhibition, most hits filed as inhibitors. 280,000 compounds, 0.065% hits;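 further: potency means the concentration at half of the fitted maximal effect; plate controls were bound peptide for no effect and peptide without receptor for full effect; nearly all actives have a fitted effect of over 50% in size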
Target sequence (P10828 whole entry, looked up): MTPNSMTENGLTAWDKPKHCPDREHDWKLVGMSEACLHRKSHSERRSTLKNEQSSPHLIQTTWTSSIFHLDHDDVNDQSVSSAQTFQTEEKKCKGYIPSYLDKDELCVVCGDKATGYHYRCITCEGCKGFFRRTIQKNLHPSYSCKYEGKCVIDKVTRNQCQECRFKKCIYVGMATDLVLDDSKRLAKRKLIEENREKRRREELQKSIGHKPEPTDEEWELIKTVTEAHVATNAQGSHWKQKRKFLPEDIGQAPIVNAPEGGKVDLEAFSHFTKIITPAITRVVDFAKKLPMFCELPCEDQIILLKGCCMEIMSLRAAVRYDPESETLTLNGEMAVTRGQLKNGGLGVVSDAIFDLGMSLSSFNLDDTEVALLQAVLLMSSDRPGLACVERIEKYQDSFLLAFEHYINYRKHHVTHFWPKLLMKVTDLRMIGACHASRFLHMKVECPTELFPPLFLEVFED
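TRb LBD 0.6 uM + Texas Red SRC2 peptide 20 nM, 1 uM T3, Tris buffer w/ 5% DMSO; compound pinned, 5 h RT; FP read ex 555/em 632; normalized to unbound and bound controls.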
An asterisk follows results filed as active; u = inconclusive; x = no result shown; ! = not confirmed by another sample; [ ] = remark or other dose. Unless noted, the call rests on the fitted dose curve; in most records, active means well fitted curve in the direction sought with a large enough effect; inconclusive means small, poorly fitted or top-dose-only effect, or another doubt; inactive means no such curve, though single readings can be large; an effect the other way counts as inactive or inconclusive. Unless noted, on the % scale 0 is the no-effect control and ±100 the full control effect.

SMILES	Tau ThT inhib	Tau fluor counter	PNC inhibitor	TR SRC2 fluor cs	Tau FP inhib	TRb-SRC2 inh
COc1c(OC(C)=O)ccc(/C=C/c2ccc3cccc(OC)c3n2)c1[N+](=O)[O-]	8.9µM*	u	-11	-13%	-1%	-12%
CCN(CCCNC(=O)c1cc2cc3ccc(C)cc3nc2s1)c1ccccc1	u	u	x	-7%	u	8%
Cc1ccc(NC(=O)C2CCN(C(=O)c3sc4nc[nH]c(=O)c4c3C)CC2)cc1F	0%	-10%	x	-3%	-7%	-1%
CCC1CN(C(=O)N2CCC(C(=O)N3CCN(c4ccccc4)CC3)CC2)c2ccccc2O1 (stereo not given)	u	11µM*[quencher]	x	-4%	u	1%
c1ccc(-c2csc(Nc3ccc4c(c3)OCCO4)n2)cc1	13µM*	14µM*[quencher]	-5	-3%	-6%	-9%
O=[N+]([O-])c1cccc(-c2csc(Nc3ccccc3)n2)c1	u	25µM*[quencher]	x	-2%	13%	-3%
COc1ccc(Nc2nc(-c3ccc(OC)cc3)cs2)cc1	u	u	x	-3%	6%	-2%
CN1C=CC=C/C1=C(\C#N)c1nc2ccccc2[nH]1	-14%	0%	u	0%	-2%	-3%
CN1/C(=C\C(=S)NC(=O)c2cccc(Br)c2)C(C)(C)c2ccccc21	7.1µM*	9%	-18	5%	11%	12%
Cc1ccccc1C1CC(=O)Oc2ccc(C(C)(C)C)cc21 (stereo not given)	-10%[81.4 µM]	-19%[81.3 µM]	x	0%	-5%[81.3 µM]	6%
COC(=O)c1ccc(/C=C/c2ccc3cccc(OC(C)=O)c3n2)cc1	5%	-4%	15	3%	2%	-13%
COc1ccc(S(=O)(=O)Cc2ccc(C(=O)NC3CCCCC3)o2)cc1	-16%	-21%	x	5.6µM*[quencher]	-3%	-24%
Cc1oc(-c2ccc(Cl)cc2)nc1CN1CCC(C(=O)NCCCN2CCOCC2)CC1	5%	-10%	-6	1%	-12%	-12%
COc1cc(OC)c(C(=O)/C=C/c2ccccc2)c(O)c1O	13µM*	-28%	x	-5%	5%	-3%
COc1ccc(C(=O)Oc2ccc(C(C)=O)cc2)c(OC)c1	-13%	-3%	-83*	4%	-9%	1%
COc1cccc(Nc2nc(-c3ccc4c(c3)OCCO4)cs2)c1	7.1µM*	11µM*[quencher]	-19	-4%	-8%	-1%
Cc1cc(Nc2ccc(Cl)cc2)nc(NCc2ccccc2)n1	-18%	18µM*[quencher]	34	-6%	u	4%
Cc1ccccc1C(=O)Nc1ccc(Br)c(C)n1	-15%	-13%	-107*	1%	2%	0%
O=C(O)c1ccc2c(c1)C(=O)N(C(Cc1ccccc1)C(=O)O)C2=O (stereo not given)	8%	10%	-16	-9%	4%	2%
C(=N\NC1=Nc2cccc3cccc1c23)/c1ccccc1	2µM*	-23%	u	23%	8%	4%
Cc1ccc(NC(=O)C2CCCN(S(=O)(=O)c3ccc4c(c3)oc(=O)n4C)C2)nc1 (stereo not given)	-3%	7%	11	2%	-6%	-15%

Screens deposited in PubChem BioAssay by National Center for Advancing Translational Sciences (NCATS).
